Whole data set: some 68,000 sequences, median “fluorescence intensity (a.u.)” near 9,100, cut for the highest 2% near 16,000. The sample holds the highest values, similar sequences and a random draw of the others, so the mix is not that of the screen.

This is an account of results in PMC7819943, “Rice protein-binding microarrays: a tool to detect cis-acting elements near promoter regions in rice”.

OsWRKY34, sequence (Q0JBA9 entry or part of it): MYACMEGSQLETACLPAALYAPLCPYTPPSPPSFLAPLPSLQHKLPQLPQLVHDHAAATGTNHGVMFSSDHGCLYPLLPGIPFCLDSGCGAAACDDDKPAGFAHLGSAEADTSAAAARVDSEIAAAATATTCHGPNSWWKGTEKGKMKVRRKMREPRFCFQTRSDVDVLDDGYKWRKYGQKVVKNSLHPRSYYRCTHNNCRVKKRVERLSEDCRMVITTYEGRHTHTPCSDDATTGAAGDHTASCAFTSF

This assay has as its target OsWRKY34 (Oryza sativa, UniProt Q0JBA9 1-250). Description: protein-binding microarray (RPBM); PBS, 2% BSA, 51.3 ng/ul salmon testes DNA, 50 uM zinc acetate, 200 nM TF, 25 C, 1 h; high values mean tight binding. To be noted: protein: recombinant; tags: N-terminal polyhistidine and DsRed monomer fusion (pET32a); label: CyDye5-dUTP incorporated in the synthesized complementary strand; 3' TTTTT single-stranded linker to array surface; dsDNA, one strand shown. A digest of the protocol:
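Per-feature fluorescence intensity (arbitrary units), read on an Axon 4000B scanner, is the binding signal. Transcription factors carrying an N-terminal polyhistidine tag and DsRed fusion were expressed in E. coli BL21-CodonPlus and purified on Ni–NTA. A custom Agilent array, made double-stranded by primer extension with Cy5-dUTP and blocked with 2% BSA, was incubated with 200 nM protein in PBS, 2% BSA, salmon testes DNA and 50 µM zinc acetate at 25 °C for 1 h and then washed.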
Take “TTTTTCTCGGTAATTTTGTGATTGGTCTACTCCTACAAAACGGAGTCACCTAGTGCAG”: the binding signal is 8290 fluorescence intensity (a.u.).
In the case of “ATTGATTGATTGGTTGGTTGGTTGGTTGGGTTGATCGATGCGGAGTCACCTAGTGCAG” it was 20300 fluorescence intensity (a.u.).
In the case of “TTTTTTCTGTTTTTTTCTTTCCGTATCTTTTTCAGTTTTTCGGAGTCACCTAGTGCAG” it was 14200 fluorescence intensity (a.u.); in that of “CGTCGTTGACTTTTTTAAACATATTTGACCGTTCGTCTTACGGAGTCACCTAGTGCAG”, 17100 fluorescence intensity (a.u.); in that of “TATGCTTCATCTGTTCTTCTACATTGTTATCTACTATCTGCGGAGTCACCTAGTGCAG”, 10100 fluorescence intensity (a.u.).
In the case of “TCTCTCTCTCTCTCCTCTGCATCCGCGCGCATTGCTCGATCGGAGTCACCTAGTGCAG” it was 9000 fluorescence intensity (a.u.); in that of “TTCTTGTTTTCGTGGATCATCATCAACCTCAATAGAAACGCGGAGTCACCTAGTGCAG”, 8410 fluorescence intensity (a.u.); in that of “CGCAGAATCACAGTTTTTCTTCATCTCCGGCAAGGGTAATCGGAGTCACCTAGTGCAG”, 8960 fluorescence intensity (a.u.).
For “AGATGAGAGGTTTGGTTGGTTGGATGGTGGGGAGCGCCCGCGGAGTCACCTAGTGCAG”, the binding signal is 10400 fluorescence intensity (a.u.).
In the case of “TATTACTACCTTCATATTTTAATGTATGACGCCGTTGACTCGGAGTCACCTAGTGCAG” it was 11900 fluorescence intensity (a.u.); in that of “CATATGTATGAGGGTATCTTTGTTTTGGCTTTGGTCCCTTCGGAGTCACCTAGTGCAG”, 10200 fluorescence intensity (a.u.).
In the case of “TTGGTTGGTTGGTTGGTGTTTTGAGGCTTGGGTCGGCTTACGGAGTCACCTAGTGCAG” it was 17100 fluorescence intensity (a.u.); in that of “CTGCCGGCTGCTCAATTTATTCCCTTGCTGTTTCATTTCGCGGAGTCACCTAGTGCAG”, 45500 fluorescence intensity (a.u.); in that of “AAAATTTTATTTTTCATGTGTGGCTTATTGTCCTTTTTTGCGGAGTCACCTAGTGCAG”, 9470 fluorescence intensity (a.u.).
In the case of “ACTTTTTTAAATATGTTTGACCGTTCGTTTTATTCAAAAACGGAGTCACCTAGTGCAG”, the binding signal is 8320 fluorescence intensity (a.u.).
Consider “GTAGTTTTTTTCCTAGTTTCAGTTTTTGTTTTGCTTTTTTCGGAGTCACCTAGTGCAG”, for which the binding signal was 11200 fluorescence intensity (a.u.).
In the case of “TGAAGCATGTGGTGGGCATTTTCGTCTTTCTCGAATTCATCGGAGTCACCTAGTGCAG” it was 9980 fluorescence intensity (a.u.); in that of “AATTAGTTCCTGGACTTTGTGTATTACTAGTACTACTCCACGGAGTCACCTAGTGCAG”, 8570 fluorescence intensity (a.u.).
Regarding “GAAGGGTGGGAGGGGAAGGGGAGGACGAGCGGGCGGACGGCGGAGTCACCTAGTGCAG”, the binding signal is 11500 fluorescence intensity (a.u.).
In the case of “CGAGGGTTTGGGAGTCGGGGAATTCGGGGTTTGGGGCCGCCGGAGTCACCTAGTGCAG” it was 26700 fluorescence intensity (a.u.); in that of “TTTTCGTGTTCGGGTTTGGGTTTGAGTGCCGCATCTGCAACGGAGTCACCTAGTGCAG”, 21500 fluorescence intensity (a.u.); in that of “GTGGCCGGCGGCGTTCGGGCGTGGGCGGGGAGGCCGGATCCGGAGTCACCTAGTGCAG”, 13700 fluorescence intensity (a.u.).
In the case of “CTCCTGCCTGGGTTTGGTTTGGTTTGGCTTTGCTTCTTCCCGGAGTCACCTAGTGCAG” it was 36800 fluorescence intensity (a.u.).
“ATTAGTTTTTTTTTCTATATTTAATACTCCATGCATATGTCGGAGTCACCTAGTGCAG”: the binding signal is 9200 fluorescence intensity (a.u.).
In the case of “ACGACCCTCTACATGTTGCTGCTGGCAGCCGCTCCCTCTCCGGAGTCACCTAGTGCAG” it was 8660 fluorescence intensity (a.u.); in that of “GATACAACCATTGCTCACATCATGGATGAACAAGATGACACGGAGTCACCTAGTGCAG”, 8160 fluorescence intensity (a.u.).
In the case of “TCACCATCTCGACTCAGCCAATCCATTTCTAAATTTTATACGGAGTCACCTAGTGCAG” it was 8690 fluorescence intensity (a.u.); in that of “GGGGAAGGAGAAGAGGAAGGAGAGGGGAGGAGGAGGAGGGCGGAGTCACCTAGTGCAG”, 8870 fluorescence intensity (a.u.); in that of “CCATTATGGTGTTTCTTAGTTGTTTTTTTTGCCTTTTACTCGGAGTCACCTAGTGCAG”, 8470 fluorescence intensity (a.u.).
On to “TTTCGATTGATTTTGCCTCCTGAAGCGTTGTCTAGCTTTTCGGAGTCACCTAGTGCAG”, for which the binding signal was 8180 fluorescence intensity (a.u.).
In the case of “TCGTGGTGGTGGTGGTGGTGGAAGTTAGGGTTTGAGGGTTCGGAGTCACCTAGTGCAG” it was 17300 fluorescence intensity (a.u.).
In the case of “CGTCGCTTGGGGTGGTGTTGGTGGTTCTGAATTTTGATTGCGGAGTCACCTAGTGCAG” it was 19200 fluorescence intensity (a.u.); in that of “TTTTTGTTTTCTCAATTCGCGAATTTAATGCTTTTGTGTACGGAGTCACCTAGTGCAG”, 9750 fluorescence intensity (a.u.); in that of “AATATTTCATCAGTTTCTAAATTTTTGACGCCGTTGACTTCGGAGTCACCTAGTGCAG”, 10200 fluorescence intensity (a.u.).
In the case of “ATGACATGTCATGGGACTTACTTTACATGGTTTTGAATACCGGAGTCACCTAGTGCAG” it was 8140 fluorescence intensity (a.u.); in that of “CGCCCCTCCCCTTTGGCGCCGCCGCGCCTGCGTTGACCCTCGGAGTCACCTAGTGCAG”, 8230 fluorescence intensity (a.u.); in that of “GCAACGGGGAGGTGGGCGGAGGTGCGGCGCGGCGGCGGGCCGGAGTCACCTAGTGCAG”, 10300 fluorescence intensity (a.u.).
For “TGACACCGTTGACTTTTCGACCAATGTTTGACCATTCGTTCGGAGTCACCTAGTGCAG”, the binding signal was 24400 fluorescence intensity (a.u.).
In the case of “GACAATTTCTTTTTCCGATGGGATTTTAGTTTTTTGTTTTCGGAGTCACCTAGTGCAG” it was 9700 fluorescence intensity (a.u.); in that of “ATATTTGACACCGTTGACTTTTTAGCACATGTTTGACTGTCGGAGTCACCTAGTGCAG”, 33000 fluorescence intensity (a.u.); in that of “CGTGGAGAGGATTTGAGTGCCTTTTTTGGAGTTTGAGGGGCGGAGTCACCTAGTGCAG”, 9570 fluorescence intensity (a.u.).
In the case of “AGGAGGAGGAGGAGGAGGAGGAGGAGGCGGTGGGAGGGATCGGAGTCACCTAGTGCAG” it was 14800 fluorescence intensity (a.u.); in that of “GGTGATCTTTGTATTCTTTTTCTGCAGCGAACATATAGCTCGGAGTCACCTAGTGCAG”, 16300 fluorescence intensity (a.u.).
